# Experimental data published in PubChem BioAssay (EPA / NIEHS).
# Where “and” joins values, the source holds several entries; their conditions need not be identical. Equal values may be shown once. Records with an inconclusive call do not appear. The source holds several records for some structures; these can differ, active in one and inactive in another. Calls of active or inactive are those of the source. Rule for the calls, unless noted: active = hit-call score of the fitted dose curve at least 0.9, where 1 is the maximum; inconclusive = response in the unintended direction; inactive = score below 0.9.
# Read-out: UDP glucuronosyltransferase (UGT1A6), UGT1A6 (gene 54578)
# Assay: LTEA_HepaRG_UGT1A6: Life Technologies and Expression Analysis (LTEA) Assay for UDP glucuronosyltransferase (UGT1A6) using HepaRG (AID 2283539; active = hit-call score of the fitted dose curve at least 0.9, where 1 is the maximum; inactive = score below 0.9)
# Settings: mRNA level, 48 h; actives raise or lower the signal
# Outline: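 Human HepaRG cells were dosed for 48 h in serum-free induction medium with 0.5% DMSO vehicle, eight-point half-log series from 100 uM, in duplicate. UGT1A6 mRNA was measured by qRT-PCR, normalized to ACTB, GAPDH, POLR2A, and fitted bidirectionally against DMSO.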
SMILES,outcome,AC50
C=C(C)C(N)=O,inactive,–
CC/C(=C(\c1ccccc1)c1ccc(OCCN(C)C)cc1)c1ccccc1,inactive,45.8 µM (active)
C[C@]12CC[C@@H]3c4ccc(O)cc4CC[C@H]3[C@@H]1CC[C@@H]2O,inactive,–
COC(=O)c1ccc(C(=O)OC)cc1,inactive,–
CCCCOCCOCCO,inactive,–
O=C(c1ccc(OCCN2CCCCC2)cc1)c1c(-c2ccc(O)cc2)sc2cc(O)ccc12,–,50 µM (active)
C#C[C@]1(O)CC[C@H]2[C@@H]3CCc4cc(O)ccc4[C@H]3CC[C@@]21C,inactive,–

# Read-out: X-box binding protein 1 (XBP1), XBP1 (gene 7494)
# Assay: LTEA_HepaRG_XBP1: Life Technologies and Expression Analysis (LTEA) Assay for X-box binding protein 1 (XBP1) using HepaRG (AID 2283540; active = hit-call score of the fitted dose curve at least 0.9, where 1 is the maximum; inactive = score below 0.9)
# Settings: mRNA level, 48 h; actives raise or lower the signal
# Protocol: LTEA_HepaRG is a cell based, multiplexed-readout assay that uses HepaRG, a human liver cell line, with measurements taken at 48 hours after chemical dosing on a 96-well plate.LTEA_HepaRG_XBP1 is one of 102 assay component(s) measured in the LTEA HepaRG cell culture assay. It is a marker of Diseases associated with XBP1 including Major Affective Disorder 7 and Bipolar Disorder.Data from the assay component LTEA_HepaRG_XBP1 was analyzed into 1 endpoint. This assay endpoint, LTEA_HepaRG_XBP1, was analyzed with bidirectional fitting relative to DMSO as the negative control and baseline of activity. Using a type of inducible reporter, measures of mRNA induction for gain or loss-of-signal activity can be used to understand regulation of transcription factor activity. To generalize the intended target to other relatable targets, this assay endpoint is annotated to the dna binding intended target family, where the subfamily is basic leucine zipper.
# A total of 1060 chemcials from the ToxCast library were tested in eight-point concentration-response experiments. Cell culture and cytotoxicity assays were conducted at Thermo Fisher Scientific's Custom Services facility (Madison, WI). A single lot of human HepaRG cells (Thermo Fisher Scientific, Frederick, MD) was used for the cell culture experiments. 96-well format collagen type I coated plates of human HepaRG cells were prepared using established methods. Briefly, cryopreserved HepaRG cells were thawed, plated at a density of approximately 100,000 cells/well in HepaRG Thaw, Plate, and General Purpose media (HPRG770, Thermo Fisher Scientific), and incubated for 48 hours. 0.5% DMSO was selected as vehicle control to balance the requisite need of DMSO in HepaRG cultures to maintain differentiation (for example, baseline metabolism, proportions of hepatocytes vs. cholangiocytes), while enabling further hepatic receptor pathway activation (for example, PXR and CAR) in response to chemical exposure. 48 hours after plating, the culture medium was replaced with HepaRG Serum-Free Incudtion Media. Cells were exposed to each test chemical in duplicate and maintained in CO2 incubators for another 48 hours. Chemical plates were thawed to room temperature and 200x concentrations of treatment groups were prepared. 8-point conentration-reponse curves were made with the highest exposure at 100 uM, followed by half-log dilutions, all in 0.5% DMSO. Each test plate contained variouse controls, induction positive controls (1mM phenobarbital), cytotoxicity positive controls ([…] aflatoxin B1), vehicle controls (0.5% DMSO), and total lysis controls (0.5% DMSO). Cell morphology images were taken using an Essen IncuCyte FLR automated microscope, with six 96-well plates imaged in about 24 minutes. Images were captured and exported and JPEG files. Spent culture media was transfered to black-well plates for the LDH assay, and remaining media was sorted at -80 C for later use. Cells were treated with RLT buffer and frozen until shipped for gene expression analysis. Total RNA was isolated from the cell suspension in 75 uL of Buffer RLT (Qiagen, Germantown, MD 20874) by Quintiles/Expression Analysis (Durham, NC) using a custom isolation procedure. Total RNA from each plate well was transferred to a preamplification plate. Fluidigm's 96.96 Dynamic ArrayTM (Fluidigm, Amsterdam, the Netherlands) technology was used for gene expression analyses by quantitative reverse transcription polymerase chain reaction (qRT-PCR, performed by Quintiles/Expression Analysis, Durham, NC)89. Standard TaqManTM Assays (Applied Biosystems/ThermoFisher Scientific, Foster City, CA) were used to assess the expression of 93 genes selected based on their selectivity and sensitivity to important hepatic receptors known to be modulated by environmental chemicals; importance in human hepatocyte functionality; and hepatotoxicity. […]
SMILES,outcome,AC50
C=C(C)C(N)=O,inactive,–
CC/C(=C(\c1ccccc1)c1ccc(OCCN(C)C)cc1)c1ccccc1,–,45.8 µM (active) and 96.2 µM (active)
C[C@]12CC[C@@H]3c4ccc(O)cc4CC[C@H]3[C@@H]1CC[C@@H]2O,inactive,–
COC(=O)c1ccc(C(=O)OC)cc1,inactive,–
CCCCOCCOCCO,inactive,–
O=C(c1ccc(OCCN2CCCCC2)cc1)c1c(-c2ccc(O)cc2)sc2cc(O)ccc12,–,50 µM (active)
C#C[C@]1(O)CC[C@H]2[C@@H]3CCc4cc(O)ccc4[C@H]3CC[C@@]21C,inactive,–

# Read-out: not listed separately
# Assay: LTEA_HepaRG_LDH_cytotoxicity: Cytotoxicity Assessment in the Life Technologies and Expression Analysis (LTEA) Assay (AID 2283563);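 for AC50: LDH activity released into spent culture medium as a marker of cell death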
# Settings: not given
# Outline: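 Differentiated human HepaRG cells, plated 48 h beforehand, were switched to serum-free induction medium and exposed for 48 h to eight half-log concentrations (top 100 uM) in 0.5% DMSO. LDH was measured in spent medium; activity was fitted relative to DMSO vehicle.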
SMILES,outcome,AC50
C=C(C)C(N)=O,inactive,–
CC/C(=C(\c1ccccc1)c1ccc(OCCN(C)C)cc1)c1ccccc1,–,63.5 µM (active) and 73.5 µM (active)
C[C@]12CC[C@@H]3c4ccc(O)cc4CC[C@H]3[C@@H]1CC[C@@H]2O,inactive,–
COC(=O)c1ccc(C(=O)OC)cc1,inactive,–
CCCCOCCOCCO,inactive,–
O=C(c1ccc(OCCN2CCCCC2)cc1)c1c(-c2ccc(O)cc2)sc2cc(O)ccc12,–,77.4 µM (active)
C#C[C@]1(O)CC[C@H]2[C@@H]3CCc4cc(O)ccc4[C@H]3CC[C@@]21C,inactive,–

# Test system: not listed separately
# Assay: ATG_XTT_Cytotoxicity: Cytotoxicity Assessment in the Attagene TRANS-FACTORIAL HepG2 Assay (AID 2283584)
# Settings: not given
# Outline: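 HepG2 human liver cells, transiently transfected with multiple GAL4-UAS reporter units, were dosed and read at 24 h by XTT as cell number. Loss of signal was fitted relative to DMSO negative control baseline.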
row,SMILES,outcome
1,CC(=N[Si](C)(C)C)O[Si](C)(C)C,inactive
2,c1ccc(Sc2ccccc2)cc1,inactive
3,OCC=Cc1ccccc1,inactive
4,C=C1CC[C@H]2O[C@]2(C)CC[C@@H]2[C@@H]1CC2(C)C,inactive
5,CCC=C(C)C=O,inactive
6,C=C(C)C(N)=O,inactive
7,CC=CC(=O)C1=C(C)C=CCC1(C)C,inactive
8,c1ccc2c(c1)-c1ccc3ccc4cccc5cc-2c1c3c45,inactive
9,O=C1CCC(=O)N1,inactive
10,NNC(=O)OCc1ccccc1,inactive
11,CC(O)CN (configuration not stated),inactive
12,O=C(O)c1ccc(C(=O)O)c(C(=O)O)c1,inactive
13,CCCCOCC(C)OCC(C)O (configuration not stated),inactive
14,Cc1ccccc1S,inactive
15,Cc1cc(O)c(C)c(C)c1O,inactive
16,O=C1CCCCCCCCCCCC(=O)OCCO1,inactive
17,CCCC[N+](C)(CCCC)CCCC,inactive
18,Cc1cccc(C)c1,inactive

row,SMILES,outcome
1,CC/C(=C(\c1ccccc1)c1ccc(OCCN(C)C)cc1)c1ccccc1,inactive
2,CCCCCCCCSCc1cc(C)c(O)c(CSCCCCCCCC)c1,inactive
3,N#CCCNCCC#N,inactive
4,CCCOC(=O)CC,inactive
5,CCCCCCCCCCCCOC(C)=O,inactive
6,C1CCCNCC1,inactive
7,CC(CO)(CO)[N+](=O)[O-],inactive
8,C1COCO1,inactive
9,COC(=O)c1ccc(C(=O)OC)cc1,inactive
10,CCCCOCCOCCO,inactive
11,O=c1cc[nH]cc1,inactive
12,CCO[Si](CCC#N)(OCC)OCC,inactive
13,O=C(O)c1cc2ccccc2cc1O,inactive
14,NS(=O)(=O)c1cc(C(=O)O)c(NCc2ccco2)cc1Cl,inactive
15,C#C[C@]1(O)CC[C@H]2[C@@H]3CCc4cc(O)ccc4[C@H]3CC[C@@]21C,inactive
16,C=CC(=O)OCC(CO)(COC(=O)C=C)COC(=O)C=C,inactive
17,NC(=O)c1c(Cl)cccc1Cl,inactive
